# According to PubChem BioAssay (NCI):
# Values joined by “and” are separate entries in the source; they are usually repeats but may differ in a detail not shown here. Equal entries are not always repeated. The panel holds about 83,000 compounds, 20% with a hit somewhere; the sample as a whole holds those more often.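 For each line, cells grew in 96-well plates with the test compound present at a single concentration for 48 hours.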 Active and inactive are the calls of the source. The calls were made as follows: active = growth percent below 10; inactive = the rest.
# Test system: HL-60(TB) leukemia
# Assay: NCI-60 one-dose screen, 48 h (100 = growth as untreated, 0 = no growth, -100 = all killed)
# Details: 10 µM unless noted
row,SMILES,growth
1,COc1cccc(OC(=O)c2ccccc2)c1OC(=O)c1ccccc1,69.6% (inactive)
2,COc1cc(CNC(=O)CCCCC[P+](c2ccccc2)(c2ccccc2)c2ccccc2)c(OC)c2c1OCO2,-2.75% (active)
3,O=C(CSc1nc2ccc([N+](=O)[O-])cc2[nH]1)Nc1ccc(F)c(Cl)c1,10.7% (inactive)
4,O=C1c2cccc3cccc(c23)C(=O)N1N1C(=O)c2cccc3c(N4CCOCC4)ccc(c23)C1=O,125% (inactive)
5,CC(C)c1c(C(=O)Nc2ccccc2)c(-c2ccccc2)c(-c2ccc(F)cc2)n1CC[C@@H]1CC=CC(=O)O1,-27.9% (active)
6,Cc1c(Cl)cccc1NC(=O)c1sc2nc3c(cc2c1N)CCCCC3,-24.9% (active)
7,COc1cc(/C=C2\C(=O)N(Cc3ccc(Cl)cc3)c3ccccc32)cc(OC)c1OC,-13.5% (active)
8,N#CC1=C(N)Oc2c(sc3c(F)cccc23)C1c1ccc(F)cc1 (stereo not given),5.96% (active)
9,CCCC(=O)Oc1ccc(/C(=C(\C)c2ccccc2)c2ccc(OCCN(CC)CC)cc2)cc1,39.2% (inactive)
10,CCCCCCCCCCCCCCCCCCOc1ccccc1N,2.15% (active)
11,CCCCCn1sc(=O)n(Cc2ccc(CNC(=O)OCc3ccc4cccc(O)c4n3)cc2)c1=O,-13.5% (active)
12,CCOC(=O)N(O)c1ccc(/C=C/c2ccccc2)cc1,61.1% (inactive) and 43.9% (inactive)
13,Cn1c2nc3ccccc3c-2nc2ccccc21,88.8% (inactive) and 55.2% (inactive)
14,Cc1ccc(Nn2c(SCC(=O)Nc3nc(-c4ccccc4)cs3)nc(C)c2C)cc1,63.8% (inactive)
15,CCOC(=O)c1cc2c(n1Cc1ccccc1OC)-c1oncc1CCC2,14.4% (inactive)
16,COc1ccc(C2CC(c3cccc(Nc4ccncc4)c3)=NN2c2ccc(Cl)cc2)cc1 (stereo not given),-46.5% (active)
17,CC[C@]1(O)C[C@@H]2CN(Cc3c([nH]c4ccccc34)[C@@](C(=O)OC)(c3cc4c(cc3OC)N(C)[C@H]3[C@@](O)(C(=O)OC)[C@H](OC(C)=O)[C@]5(CC)[C@@H]6C[C@@H]6CN6CC[C@]43[C@@H]65)C2)C1,-36.5% (active)
18,O=C(Cc1ccccc1)Cc1ccccc1,99.2% (inactive)

row,SMILES,growth
1,CCCCCCCCCCCCCCNC(=O)Nc1ccc(Cl)c(Cl)c1,79.1% (inactive)
2,COC1=CC(=O)c2nc(Cl)ccc2C1=O,-30.1% (active)
3,N=C(N)N1CCc2ccccc2C1,93.6% (inactive) and 109% (inactive)
4,COc1ccc(C2=Cn3c(CCC(=O)c4nc5ccccc5[nH]4)nnc3SC2)cc1,95.6% (inactive)
5,COc1ccccc1NC(=O)N/C(N)=N/c1nc2ccccc2s1,-27.1% (active)
6,O=C(Nc1ccc(Cl)cc1)Nc1ccc(Cl)c(Cl)c1,-23.6% (active)
7,CC(=O)O[C@H]1C(=O)[C@@]2(C)C([C@H](OC(=O)c3ccccc3)[C@]3(O)C[C@H](OC(=O)[C@H](O)[C@@H](NC(=O)c4ccccc4)c4ccccc4)C(C)=C1C3(C)C)[C@]1(OC(C)=O)CO[C@@H]1C[C@@H]2O (stereo not given in full),9.14% (active)
8,O=[N+]([O-])c1ccc2c(N=Nc3ccc4ccccc4c3O)c(O)cc(S(=O)(=O)O)c2c1,108% (inactive)
9,Cc1ccccc1/C=C1\CN(C(=O)OC(C)(C)C)C/C(=C\c2ccccc2C)C1=O,40.6% (inactive)
10,CC1(C)CC(=O)c2cc3c(N)c(C(=O)Nc4ccc(Cl)cc4)sc3nc2C1,107% (inactive)
11,C=C1C(=O)O[C@H]2[C@H]1CC/C(COC(=O)NCc1cc[nH]c1)=C\CC[C@@]1(C)O[C@@H]21,-6.94% (active)
12,Cc1nc2ccccc2c(/C=C/c2ccc(Cl)cc2)c1C(=O)/C=C/c1ccc(F)cc1,-7.94% (active)
13,COC(=O)CCC1=C(C)C2=NC1=CC1=NC(=CC3=NC(=Cc4[nH]c(/c(=C(/C)O)c4C)=C2)C(C(C)=O)=C3C)C(C)=C1CCC(=O)OC,78.2% (inactive)
14,CCOc1ccc(/C=N/N=C(N)N)cc1OCC,64.5% (inactive)
15,Cc1ccc(C2C3CC4CCCCC4N3[C@@]3(C(=O)Nc4cc(Cl)ccc43)C2C(=O)c2nc3ccccc3[nH]2)cc1 (stereo not given in full),1.4% (active)
16,COc1ccc(C(=O)c2no[n+]([O-])c2C(=O)c2ccc(OC)cc2)cc1,-79.7% (active)
17,C=CC[N+]1(CC)CCN=C1CCCCCCCCCCCCCCCCC (stereo not given),-59.5% (active)
